This passage reports growth results from PubChem BioAssay (NCI).

About 83,000 compounds went through this panel and 20% of them were active in at least one assay; those are over-represented in the sample as a whole.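 Values shown are percent growth following 48 h exposure of cells in 96-well plates to a single concentration of compound; below 10 was considered active.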 Unmarked numbers belong to inactive results. The source made the active and inactive calls.

This assay has as its system HCT-15 colon. Nature of the assay: NCI-60 one-dose screen, 48 h (100 = growth as untreated, 0 = no growth, -100 = all killed). The following applies: 10 µM unless noted. Here is the method:
Growth inhibition of the HCT-15 human tumor cell line is measured as a screen for anti-cancer activity. Cells are grown in 96 well plates and exposed to the test compound for 48 hours. Compounds are tested at a single concentration, which is 10^-5 M for most compounds. The reported endpoint is percent growth (GI% or GIPRCNT), where numbers from 0 - 100% represent growth inhibition, and numbers from -100% - 0 represent cell death. For example, a value of 40 represents 60% growth inhibition. A value of 0 means no net growth occurred over the course of the experiment. A value of -40 indicates 40% of cells at the beginning of the experiment died by the end of the experiment. A value of -100 means all cells are dead at the end of the experiment.
NCI-60 Human Tumor Cell Lines Screen was performed using the standard one-dose NCI protocol, which is described in more detail at https://dtp.cancer.gov/discovery_development/nci-60/default.htm.
Compounds with GIPRCNT values below 10 were considered active. Activity score was based on GIPRCNT using the following formula: […]
Score is 0 for GIPRCNT values of 100 or above, 50 for GIPRCNT values of 0, and 100 for GIPRCNT values of -100.
On to `COc1cc2cc(Oc3ccc(NC(=O)Nc4ccc(F)c(C(F)(F)F)c4)cc3)c(C)nc2cc1OCCN1CCOCC1`, for which the growth is 13.6%. As to `CCC12CCC[N+]3([O-])CCC4(C(=Nc5ccccc54)C(O)(C(=O)OC)C1)C23` (stereo not given), the growth is 108%.

Turning to `O=c1cc(SCc2ccccc2)nc[nH]1`, the growth was 105%. For the compound `CCOc1c(B(O)O)cccc1-c1nc2ccc3[nH]ncc3c2c2c1CCCC2`, the growth was 48.4%. With `COc1nc2ccc(C)cc2cc1-c1nc2c(cnn2-c2ccccc2)c(=O)[nH]1`, the growth is 61.8%. As for `Cc1ccc(-c2cnc3sc(C(=O)NCCc4ccccc4)c(C)n23)cc1`, the figure is 97.9%; as for `COc1cc(C(=O)/C=C/c2ccc(OCCCCCC[P+](c3ccccc3)(c3ccccc3)c3ccccc3)cc2)cc(OC)c1OC`, -54.7% (active); as for `O=C(CCN1C(=O)/C(=C/c2ccc(O)cc2)SC1=S)Nc1ccc(Cl)cc1`, 91.2%. For `NC1CCN(c2nc(Nc3cccc(C(F)(F)F)c3)c3c(=O)[nH]ccc3n2)CC1`, the growth was -80% (active). To `COc1cccc2nc3n(c12)C(c1c(F)cccc1F)SC3` (stereo not given) belongs 101%. As for `O=C1c2cccc3cccc(c23)C(=O)N1Nc1nc(NC2CCCCC2)nc(N2CCOCC2)n1`, the figure is 93.1%; as for `COc1cc(/C=C/c2ccccc2)cc(OC)c1`, 91%; as for `C[C@]12CC[C@@H]3c4cc(OC(F)F)c(OS(N)(=O)=O)cc4CC[C@H]3[C@@H]1CC[C@@H]2O`, 13.2%. Take `CN1CCN(c2ccc(-c3cc4c(Nc5ccc(F)c(Cl)c5)ncnn4c3)cn2)CC1`: the growth is 7.04% (active).

Consider `S=c1nc(-c2ccccc2)oc(=NC2CCCCC2)n1C1CCCCC1`, for which the growth is 16.1%. For the compound `c1ccc(CO[C@H]2CO[C@H]3[C@@H]2OC[C@@H]3Oc2ccc(Nc3ncnc4ccsc34)cc2)cc1`, the growth was 78.7%.

As for `CC1Cc2ccccc2N1NC(=O)c1ccc(Cl)c(S(N)(=O)=O)c1` (stereo not given), the growth is 106%. As for `CC([C@H]1CCC2C3CCC4C[C@@H](NC=O)CC[C@]4(C)C3CC[C@@]21C)N(C)C` (stereo not given in full), the growth was -59.7% (active). Regarding `CCC(=O)Nc1ccc(-c2nc(-c3cccc(OC)c3)c(-c3ccnc(Br)c3)[nH]2)cc1`, the growth was 21.5%. As for `CN(C)c1ccc2nc3ccc(=[N+](C)C)c([N+](=O)[O-])c-3sc2c1`, the growth was 32.1%. For the compound `Cc1ccc(-c2nn(C)c(=O)c3noc(-c4ccc(C)cc4)c23)cc1`, the growth was 32.3%.

For the compound `COc1cc(Nc2nc(NCCN)nc3cc[nH]c(=O)c23)cc(OC)c1`, the growth is 102%.

Regarding `COc1ccc(-c2nc3sc(-c4ccccc4)cn3n2)cc1`, the growth is 30.4%. For `Cc1nc2ccccc2c(/C=C/c2ccccc2)c1C(=O)/C=C/c1ccc(C(F)(F)F)cc1`, the growth was -19.9% (active).

For `COc1ccc(OC)c(/C=C/C(=O)N/N=C/c2ccc(Cl)cc2)c1`, the growth is 29.4%. With `Cc1cc(O)c(C2=NN(c3ccc(S(N)(=O)=O)cc3)C(c3ccccc3O)C2)cc1Cl` (stereo not given), the growth was 17.5%. As for `Cn1cc(-c2cc3ncnc(Nc4ccc(CC(=O)Nc5cc(C(C)(C)C)nn5C)cc4)c3s2)cn1`, the growth was 54.8%. `O=c1c2cc(F)cc(Cl)c2sc2c(NCCCNCCO)nc3ccccc3c12`: the growth is 77.3%.

For `Oc1ccc(Cl)cc1Cc1cc(Cl)cc(Cl)c1O`, the growth is 41.2%. Consider `S=C(c1cccs1)N1CCN(c2cccc(Cl)c2)CC1`, for which the growth is 88.7%. Take `Cc1cc2nc3ccc(N=Nc4ccc(N(C)C)cc4)cc3n(-c3ccccc3)c-2cc1=N`: the growth is -77.2% (active). Regarding `COc1ccc(CN2c3ccccc3CCc3ccccc32)cc1F`, the growth was 24.9%. As for `CNCCCNc1nc2ccccc2c2c(=O)c3cc(F)ccc3sc12`, the figure is 3.52% (active). On to `CC(=O)N1CCN(c2ccc(OCC3CO[C@](Cn4ccnc4)(c4ccc(Cl)cc4Cl)O3)cc2)CC1` (stereo not given in full), for which the growth was 75%. To `Cc1nc(/N=C(\N)NC(=O)Nc2cccc(Cl)c2)sc1C` belongs 32%; to `C#Cc1cccc(NC(=O)c2ccc(NC(=O)C=C)cc2)c1`, 60.9% [8.25 µM]. As for `O=C(/C=C/c1cccc2ccccc12)c1ccc(NC(=O)c2ccccc2CN2C(=O)c3ccccc3C2=O)cc1`, the figure is 54.2%.

With `COc1ccc2[nH]c(-c3ccccc3)c(/C=C(\C#N)S(=O)(=O)c3ccccc3)c2c1`, the growth was 39.3%. Turning to `c1ccc2c(c1)Nc1ccncc1S2`, the growth was 99.7%. As for `CCOC(=O)C1=C(N)Oc2c(sc3c(C)cccc23)C1c1ccc(F)cc1` (stereo not given), the growth was 6.3% (active).
